Unmarked numbers belong to inactive results.
Legend:
Experiment in all cases: log2 ratio of Biotin-Ahx-Ub-VS probe labelling (fragment/DMSO); higher = less target engagement (more negative = stronger competition), active = hit call of the paper (q ≤ 0.05, log2 ratio ≤ -1)
Conditions in all cases: compound concentration: 200 uM; treatment time: 3 h
USP19 = molecular target: T1, USP19 (UniProt O94966)
T1 sequence (whole entry): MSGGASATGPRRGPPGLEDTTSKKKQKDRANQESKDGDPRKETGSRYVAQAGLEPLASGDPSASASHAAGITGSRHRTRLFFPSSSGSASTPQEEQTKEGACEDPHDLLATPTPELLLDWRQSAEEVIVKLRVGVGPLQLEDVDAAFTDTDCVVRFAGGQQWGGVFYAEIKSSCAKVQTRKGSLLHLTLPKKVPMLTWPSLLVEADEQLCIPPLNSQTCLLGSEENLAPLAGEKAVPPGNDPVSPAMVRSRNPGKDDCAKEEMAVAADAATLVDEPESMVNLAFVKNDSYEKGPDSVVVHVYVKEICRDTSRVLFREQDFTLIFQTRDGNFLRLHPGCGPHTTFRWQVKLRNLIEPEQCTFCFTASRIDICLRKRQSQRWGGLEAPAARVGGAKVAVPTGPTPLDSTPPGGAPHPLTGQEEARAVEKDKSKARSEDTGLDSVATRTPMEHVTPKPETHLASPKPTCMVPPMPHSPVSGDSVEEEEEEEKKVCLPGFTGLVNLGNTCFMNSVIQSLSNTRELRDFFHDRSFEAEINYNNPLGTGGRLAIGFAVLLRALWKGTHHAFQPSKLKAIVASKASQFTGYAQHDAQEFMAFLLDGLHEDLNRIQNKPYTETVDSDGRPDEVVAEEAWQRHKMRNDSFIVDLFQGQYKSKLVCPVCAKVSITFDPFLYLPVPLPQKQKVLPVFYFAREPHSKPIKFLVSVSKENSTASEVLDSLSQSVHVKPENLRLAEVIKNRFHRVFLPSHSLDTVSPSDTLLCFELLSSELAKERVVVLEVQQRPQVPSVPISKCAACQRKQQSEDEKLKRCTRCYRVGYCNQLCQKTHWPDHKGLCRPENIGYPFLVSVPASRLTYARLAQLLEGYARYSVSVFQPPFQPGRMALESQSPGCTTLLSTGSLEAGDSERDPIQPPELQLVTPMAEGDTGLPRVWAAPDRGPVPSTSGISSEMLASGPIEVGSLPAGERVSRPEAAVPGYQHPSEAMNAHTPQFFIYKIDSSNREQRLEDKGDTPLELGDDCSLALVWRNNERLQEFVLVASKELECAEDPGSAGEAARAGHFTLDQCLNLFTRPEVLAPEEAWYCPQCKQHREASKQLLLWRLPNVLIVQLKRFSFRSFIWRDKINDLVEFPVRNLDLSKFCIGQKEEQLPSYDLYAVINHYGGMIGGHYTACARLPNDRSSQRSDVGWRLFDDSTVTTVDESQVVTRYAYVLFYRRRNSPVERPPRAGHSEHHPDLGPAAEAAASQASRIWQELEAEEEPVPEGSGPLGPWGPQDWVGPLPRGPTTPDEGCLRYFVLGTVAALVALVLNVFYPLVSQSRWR
How it was run: (§1)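 HEK293T lysate, 495 µg per sample in Tris/CHAPS/IGEPAL buffer with protease inhibitors, was treated in triplicate with fragment at 200 µM or vehicle for 3 h and then with Biotin-Ahx-Ub-VS at 0.5 µM final for 1 h. Labelled DUBs were NeutrAvidin-enriched, digested with LysC and trypsin, and run by diaPASEF LC-MS/MS. Spectronaut label-free quantities were global-median-normalised, and values are average log2 fragment/vehicle ratios by unpaired t-test on proteins with ≥2 unique peptides.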

USP22 = molecular target: T2, USP22 (UniProt Q9UPT9)
T2 sequence (whole entry): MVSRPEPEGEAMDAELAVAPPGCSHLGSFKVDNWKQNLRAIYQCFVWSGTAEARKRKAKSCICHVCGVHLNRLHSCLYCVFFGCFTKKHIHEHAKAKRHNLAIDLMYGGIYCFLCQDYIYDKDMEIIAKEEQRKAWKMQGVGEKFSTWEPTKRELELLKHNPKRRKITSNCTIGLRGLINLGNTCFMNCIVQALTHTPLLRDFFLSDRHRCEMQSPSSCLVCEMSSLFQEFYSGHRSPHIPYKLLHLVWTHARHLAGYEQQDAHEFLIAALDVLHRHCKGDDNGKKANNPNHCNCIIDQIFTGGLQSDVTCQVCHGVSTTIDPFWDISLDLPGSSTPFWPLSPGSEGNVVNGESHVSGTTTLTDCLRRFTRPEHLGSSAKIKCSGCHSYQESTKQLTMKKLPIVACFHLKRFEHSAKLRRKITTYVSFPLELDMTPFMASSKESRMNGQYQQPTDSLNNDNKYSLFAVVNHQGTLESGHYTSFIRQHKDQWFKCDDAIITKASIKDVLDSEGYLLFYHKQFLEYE
How it was run: as §1

USP24 = USP24 (UniProt Q9UPU5)
How it was run: as §1

USP25 = molecular target: T3, USP25 (UniProt Q9UHP3)
T3 sequence (whole entry): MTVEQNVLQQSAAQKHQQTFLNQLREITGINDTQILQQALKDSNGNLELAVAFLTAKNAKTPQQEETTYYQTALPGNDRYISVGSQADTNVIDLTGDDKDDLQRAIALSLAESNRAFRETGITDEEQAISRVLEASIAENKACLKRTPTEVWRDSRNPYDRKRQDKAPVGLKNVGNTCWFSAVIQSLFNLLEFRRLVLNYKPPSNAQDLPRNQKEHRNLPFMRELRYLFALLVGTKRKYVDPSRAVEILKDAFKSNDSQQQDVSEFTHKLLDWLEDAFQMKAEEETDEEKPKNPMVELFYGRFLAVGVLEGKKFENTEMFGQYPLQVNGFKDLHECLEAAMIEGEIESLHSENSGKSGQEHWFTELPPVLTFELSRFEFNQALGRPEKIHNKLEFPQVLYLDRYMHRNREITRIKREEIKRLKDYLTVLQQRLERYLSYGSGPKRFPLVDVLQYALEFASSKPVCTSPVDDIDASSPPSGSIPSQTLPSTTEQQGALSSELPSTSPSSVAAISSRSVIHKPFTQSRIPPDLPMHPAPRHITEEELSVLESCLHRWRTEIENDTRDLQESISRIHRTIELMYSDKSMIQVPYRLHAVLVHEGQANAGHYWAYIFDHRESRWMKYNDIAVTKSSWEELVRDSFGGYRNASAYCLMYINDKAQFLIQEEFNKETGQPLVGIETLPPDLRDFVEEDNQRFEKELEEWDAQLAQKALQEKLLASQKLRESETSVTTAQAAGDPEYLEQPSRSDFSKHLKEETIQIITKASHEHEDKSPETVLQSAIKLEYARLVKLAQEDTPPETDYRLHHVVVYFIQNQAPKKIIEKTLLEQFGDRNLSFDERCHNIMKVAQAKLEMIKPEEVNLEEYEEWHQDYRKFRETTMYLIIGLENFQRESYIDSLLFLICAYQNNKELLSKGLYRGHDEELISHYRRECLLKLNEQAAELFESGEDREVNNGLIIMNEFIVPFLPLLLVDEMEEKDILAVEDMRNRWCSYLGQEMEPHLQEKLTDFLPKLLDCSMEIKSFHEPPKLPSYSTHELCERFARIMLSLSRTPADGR
How it was run: as §1

USP28 = molecular target: T4, USP28 (UniProt Q96RU2)
T4 sequence (whole entry): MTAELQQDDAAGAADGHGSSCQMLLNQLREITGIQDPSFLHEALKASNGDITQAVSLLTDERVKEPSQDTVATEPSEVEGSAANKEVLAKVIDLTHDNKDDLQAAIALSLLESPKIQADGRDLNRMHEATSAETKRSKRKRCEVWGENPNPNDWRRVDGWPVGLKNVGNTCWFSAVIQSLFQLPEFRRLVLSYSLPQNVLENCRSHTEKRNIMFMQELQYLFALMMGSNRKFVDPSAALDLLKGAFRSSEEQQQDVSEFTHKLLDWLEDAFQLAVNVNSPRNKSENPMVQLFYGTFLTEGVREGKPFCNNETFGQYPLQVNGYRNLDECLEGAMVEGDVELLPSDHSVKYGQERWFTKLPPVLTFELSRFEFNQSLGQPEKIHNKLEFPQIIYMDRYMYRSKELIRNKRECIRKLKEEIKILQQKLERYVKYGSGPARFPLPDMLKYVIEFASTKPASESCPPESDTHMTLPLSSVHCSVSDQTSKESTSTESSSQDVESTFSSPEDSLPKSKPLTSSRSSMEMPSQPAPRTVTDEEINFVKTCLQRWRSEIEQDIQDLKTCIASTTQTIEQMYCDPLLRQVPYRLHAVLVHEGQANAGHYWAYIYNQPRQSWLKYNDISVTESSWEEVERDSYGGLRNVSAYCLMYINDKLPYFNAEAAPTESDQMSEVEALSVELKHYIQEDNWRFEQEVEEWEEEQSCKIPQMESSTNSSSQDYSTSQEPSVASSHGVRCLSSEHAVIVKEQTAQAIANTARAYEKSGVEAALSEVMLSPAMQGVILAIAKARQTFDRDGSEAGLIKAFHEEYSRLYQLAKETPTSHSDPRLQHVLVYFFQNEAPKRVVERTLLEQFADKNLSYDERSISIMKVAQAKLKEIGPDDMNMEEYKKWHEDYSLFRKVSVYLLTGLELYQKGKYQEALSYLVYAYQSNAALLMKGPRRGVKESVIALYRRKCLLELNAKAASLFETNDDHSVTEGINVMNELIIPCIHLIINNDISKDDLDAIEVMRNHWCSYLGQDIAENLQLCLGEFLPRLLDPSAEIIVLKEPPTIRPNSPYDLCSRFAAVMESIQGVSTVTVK
How it was run: as §1

USP24, sequence (Q9UPU5 whole entry): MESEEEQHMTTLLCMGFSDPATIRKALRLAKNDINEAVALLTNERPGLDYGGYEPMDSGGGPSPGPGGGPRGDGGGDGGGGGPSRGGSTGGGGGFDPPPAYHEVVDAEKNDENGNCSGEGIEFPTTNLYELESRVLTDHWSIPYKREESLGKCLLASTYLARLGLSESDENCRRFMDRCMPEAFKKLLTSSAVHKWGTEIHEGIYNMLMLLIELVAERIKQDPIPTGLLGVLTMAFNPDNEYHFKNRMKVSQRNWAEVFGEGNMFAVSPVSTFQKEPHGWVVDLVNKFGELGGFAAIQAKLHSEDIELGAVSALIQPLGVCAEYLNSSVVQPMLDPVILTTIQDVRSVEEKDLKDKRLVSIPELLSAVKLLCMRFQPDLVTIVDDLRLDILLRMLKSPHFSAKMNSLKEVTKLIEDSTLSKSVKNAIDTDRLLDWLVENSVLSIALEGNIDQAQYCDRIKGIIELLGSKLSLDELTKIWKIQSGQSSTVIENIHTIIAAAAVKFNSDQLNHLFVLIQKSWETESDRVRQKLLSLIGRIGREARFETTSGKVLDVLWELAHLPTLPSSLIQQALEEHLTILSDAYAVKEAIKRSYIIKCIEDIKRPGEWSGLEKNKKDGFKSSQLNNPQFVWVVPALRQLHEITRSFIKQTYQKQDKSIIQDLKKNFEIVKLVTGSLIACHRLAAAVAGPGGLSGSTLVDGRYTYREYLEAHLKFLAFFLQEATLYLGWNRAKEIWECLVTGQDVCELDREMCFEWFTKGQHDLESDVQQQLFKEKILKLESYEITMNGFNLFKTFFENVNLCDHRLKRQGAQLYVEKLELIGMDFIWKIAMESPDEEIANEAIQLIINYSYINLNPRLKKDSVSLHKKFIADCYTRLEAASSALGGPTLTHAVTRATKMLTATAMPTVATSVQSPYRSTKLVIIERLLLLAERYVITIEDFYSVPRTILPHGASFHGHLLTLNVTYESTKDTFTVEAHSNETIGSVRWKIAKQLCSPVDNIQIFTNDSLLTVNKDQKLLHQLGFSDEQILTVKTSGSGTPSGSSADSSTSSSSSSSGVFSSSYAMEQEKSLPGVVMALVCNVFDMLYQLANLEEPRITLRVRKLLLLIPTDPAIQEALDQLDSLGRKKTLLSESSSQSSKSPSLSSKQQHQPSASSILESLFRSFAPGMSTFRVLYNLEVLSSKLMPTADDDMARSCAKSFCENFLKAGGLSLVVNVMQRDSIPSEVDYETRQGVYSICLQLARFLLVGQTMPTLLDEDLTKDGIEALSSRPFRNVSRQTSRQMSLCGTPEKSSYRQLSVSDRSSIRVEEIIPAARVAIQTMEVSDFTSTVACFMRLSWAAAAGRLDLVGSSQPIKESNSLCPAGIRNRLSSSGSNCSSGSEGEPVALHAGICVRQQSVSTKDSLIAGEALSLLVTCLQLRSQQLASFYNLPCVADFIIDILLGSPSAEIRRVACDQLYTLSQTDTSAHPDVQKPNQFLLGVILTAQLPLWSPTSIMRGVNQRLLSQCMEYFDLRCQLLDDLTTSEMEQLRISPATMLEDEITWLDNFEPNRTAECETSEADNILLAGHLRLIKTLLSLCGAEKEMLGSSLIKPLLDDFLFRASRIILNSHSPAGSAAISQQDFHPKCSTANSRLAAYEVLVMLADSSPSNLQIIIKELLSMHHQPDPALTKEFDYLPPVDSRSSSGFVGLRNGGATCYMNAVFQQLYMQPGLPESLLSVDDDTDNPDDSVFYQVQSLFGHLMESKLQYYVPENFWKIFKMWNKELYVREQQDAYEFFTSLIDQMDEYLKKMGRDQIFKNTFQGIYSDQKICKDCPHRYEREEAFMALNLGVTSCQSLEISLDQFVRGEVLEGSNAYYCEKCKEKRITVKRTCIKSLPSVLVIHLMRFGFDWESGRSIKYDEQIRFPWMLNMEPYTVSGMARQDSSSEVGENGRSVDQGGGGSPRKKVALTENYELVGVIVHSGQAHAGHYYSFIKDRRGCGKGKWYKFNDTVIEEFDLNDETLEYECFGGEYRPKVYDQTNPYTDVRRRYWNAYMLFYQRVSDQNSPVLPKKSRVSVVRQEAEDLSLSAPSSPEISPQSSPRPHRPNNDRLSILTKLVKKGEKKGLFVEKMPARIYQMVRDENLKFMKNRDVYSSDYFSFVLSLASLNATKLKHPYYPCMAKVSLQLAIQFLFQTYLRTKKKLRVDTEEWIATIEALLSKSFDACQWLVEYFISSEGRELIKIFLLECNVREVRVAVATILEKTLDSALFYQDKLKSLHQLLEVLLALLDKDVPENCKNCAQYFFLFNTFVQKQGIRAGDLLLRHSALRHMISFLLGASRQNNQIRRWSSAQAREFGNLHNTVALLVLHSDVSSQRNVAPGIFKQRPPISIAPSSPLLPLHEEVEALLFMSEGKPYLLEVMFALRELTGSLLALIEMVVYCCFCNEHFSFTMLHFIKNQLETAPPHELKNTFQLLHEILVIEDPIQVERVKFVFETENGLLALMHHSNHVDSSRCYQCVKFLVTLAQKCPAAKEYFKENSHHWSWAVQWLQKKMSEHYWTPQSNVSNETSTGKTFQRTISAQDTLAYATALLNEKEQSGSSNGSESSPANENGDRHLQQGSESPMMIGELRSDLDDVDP

SMILES: O=C(CCl)NC1CCOc2ccccc21 (stereo not given)
- log2 ratio of Biotin-Ahx-Ub-VS probe labelling (USP19): -0.918
- log2 ratio of Biotin-Ahx-Ub-VS probe labelling (USP22): -0.51
- log2 ratio of Biotin-Ahx-Ub-VS probe labelling (USP24): -1.01 (active)
- log2 ratio of Biotin-Ahx-Ub-VS probe labelling (USP25): -1.23 (active)
- log2 ratio of Biotin-Ahx-Ub-VS probe labelling (USP28): -1.6 (active)
